Experimental data published in PubChem BioAssay (Tox21).
Inconclusive results are not listed. Calls of active or inactive are those of the source. Unless noted, calls follow the shape of the dose curve; as a rule, active = well fitted curve in the direction sought with a large enough effect in the repeat runs; inconclusive = weak or mixed curves; inactive = no such curve, though single readings can be large; an effect the other way counts as inactive or inconclusive.

Key:
[1] = qHTS assay for small molecules that induce genotoxicity in human embryonic kidney cells expressing luciferase-tagged ATAD5 (AID 651632); also: nearly all actives have a fitted effect of over 15% in size
Procedure, shortened: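 HEK293T cells carrying luciferase-tagged ATAD5 were given compound or DMSO vehicle and incubated 16 hr at 37C, 5% CO2. Luciferase activity was read after 30 min at room temperature with Amplite; a rise signals genotoxic stress.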

[2] = qHTS assay for small molecules that induce genotoxicity in human embryonic kidney cells expressing luciferase-tagged ATAD5 - cell viability (AID 651634; calls by dose curve; also: nearly all actives have a fitted effect of over 25% in size)
Procedure, shortened: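 HEK293T cells carrying luciferase-tagged ATAD5, 2,000 cells/well, exposed to compound for 15.5 hr at 37C. Viability read as live-cell protease activity by CellTiter-Fluor fluorescence after 30 min at 37C.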

[3] = qHTS assay for small molecule disruptors of the mitochondrial membrane potential (AID 720635)
Procedure, shortened: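 HepG2 cells exposed to compound 1 hr at 37C, then Mito-MPS dye 30 min. Ratio read of aggregate (540/590 nm) versus monomer (490/535 nm) fluorescence.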

[4] = qHTS assay to test for compound auto fluorescence at 590 nm (red) in HepG2 cells (AID 720674)
Procedure, shortened: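 Fluorescence at 590 nm emission following 540 nm excitation was recorded from HepG2 wells one hour after compound transfer, with DMSO-only wells as vehicle and Rose Bengal sodium equivalency as the scale.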

[5] = qHTS assay to test for compound auto fluorescence at 535 nm (green) in HepG2 cells (AID 720675)
[6] = qHTS assay to test for compound auto fluorescence at 460 nm (blue) in HEK293 cells (AID 720678)
Procedure, shortened: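 HEK293 cells (2,000/well, medium with 10% dialyzed FBS) attached 4-5 hr, then exposed to compound overnight at 37C, 5% CO2. Blue fluorescence read at 405/460 nm, with triamterene as reference fluorophore.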

[7] = qHTS assay to test for compound auto fluorescence at 590 nm (red) in HEK293 cells (AID 720679)
Procedure, shortened: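 HEK293 cells (2,000/well, 10% dialyzed FBS) attached 4-5 hr, then dosed with compound or DMSO and incubated overnight at 37C, 5% CO2. Red fluorescence read at 540/590 nm, Rose Bengal sodium as reference fluorophore.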

[8] = qHTS assay to test for compound auto fluorescence at 535 nm (green) in HEK293 cells (AID 720680)
[9] = qHTS assay to test for compound auto fluorescence at 460 nm (blue) in HEK293 cell free culture (AID 720681)
Procedure, shortened: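 Compounds were added to cell-free DMEM with 10% FBS and fluorescence read directly. The blue channel used 405 nm excitation and 460 nm emission, with triamterene as the reference fluorophore.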

[10] = qHTS assay to test for compound auto fluorescence at 535 nm (green) in HEK293 cell free culture (AID 720682)
Procedure, shortened: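 Using fluorescein as calibrant, autofluorescence was quantified at 485/535 nm in cell-free DMEM containing 10% FBS after pintool addition of compound or vehicle.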

[11] = qHTS assay to test for compound auto fluorescence at 590 nm (red) in HEK293 cell free culture (AID 720683)
Procedure, shortened: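 Cell-free wells of DMEM with 10% FBS received compound, and intrinsic fluorescence was read at excitation/emission 540/590 nm. Values expressed as equivalence to Rose Bengal sodium.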

[12] = qHTS assay to test for compound auto fluorescence at 590 nm (red) in HepG2 cell free culture (AID 720684)
Procedure, shortened: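 Compounds are added to culture medium (MEM, 10% FBS) lacking cells, then fluorescence is read at excitation 540 nm, emission 590 nm, with Rose Bengal sodium as the equivalency standard.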

[13] = qHTS assay to test for compound auto fluorescence at 460 nm (blue) in HepG2 cell free culture (AID 720685)
Procedure, shortened: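 Compound (23 nL) or DMSO pinned into cell-free MEM with 10% FBS; blue fluorescence read at 405/460 nm excitation/emission, expressed as auto-fluorescence equivalency to triamterene.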

[14] = qHTS assay to test for compound auto fluorescence at 535 nm (green) in HepG2 cell free culture (AID 720686)
[15] = qHTS assay to test for compound auto fluorescence at 460 nm (blue) in HepG2 cells (AID 720687)
Procedure, shortened: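 HepG2 cells in MEM with 10% FBS, attached overnight at 37 C, were exposed to compound or DMSO for 1 hr at 37 C, 5% CO2. Blue fluorescence was read at 405/460 nm, with triamterene as reference fluorophore.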

[16] = target: Glucocorticoid receptor (Homo sapiens) (UniProt P04150); test: qHTS assay to identify small molecule agonists of the glucocorticoid receptor (GR) signaling pathway (AID 720691; active = well fitted activation curve with a large enough effect in the signal ratio in the repeat runs, not every such curve was filed as active; the % refers to the signal ratio)
Procedure, shortened: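 GR-bla HeLa cells carrying a GRE-driven beta-lactamase reporter, exposed to compounds for 18 h at 37 C. Reporter activation read as fluorescence after 2 h with LiveBLAzer B/G FRET substrate at room temperature.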

[17] = target: Glucocorticoid receptor (Homo sapiens) (UniProt P04150); test: qHTS assay to identify small molecule antagonists of the glucocorticoid receptor (GR) signaling pathway (AID 720692; active = well fitted inhibition curve with a large enough effect in the signal ratio in the repeat runs, not every such curve was filed as active; the % refers to the signal ratio)
Procedure, shortened: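 GR-bla HeLa cells carrying a GRE-driven beta-lactamase reporter received compound after 4 h plating, then dexamethasone (5 nM final). After 18 h at 37C, the FRET substrate was loaded for 2 h at room temperature and fluorescence read.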

[18] = qHTS assay for small molecule disruptors of the mitochondrial membrane potential - cell viability (AID 720634; calls by dose curve;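 also: human HepG2 liver cancer cells; series mostly up to about 83 µM; nearly all actives have a fitted effect of over 20% in size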)
Procedure, shortened: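 HepG2 cells, 2,000 per well, attached overnight, then treated 1 hr at 37 C, 5% CO2. Viability read as ATP by CellTiter-Glo luminescence after 30 min at room temperature. Read in the same wells as the m-MPI membrane-potential dye assay.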

[19] = qHTS assay for small molecule agonists of the p53 signaling pathway - cell viability (AID 651633; calls by dose curve;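 also: p53RE-bla HCT reporter cells with a stable beta-lactamase p53 reporter; series mostly up to about 83 µM; nearly all actives have a fitted effect of over 30% in size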)
Procedure, shortened: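 p53RE-bla cells were treated with compound for 16 hours at 37 C. Cytotoxicity was then measured as CellTiter-Glo luminescence after 30 min at room temperature.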
% is scaled to controls: 0 for no effect and ±100 for the full control effect.

Chain of Glucocorticoid receptor (Homo sapiens) (P04150 whole entry, looked up): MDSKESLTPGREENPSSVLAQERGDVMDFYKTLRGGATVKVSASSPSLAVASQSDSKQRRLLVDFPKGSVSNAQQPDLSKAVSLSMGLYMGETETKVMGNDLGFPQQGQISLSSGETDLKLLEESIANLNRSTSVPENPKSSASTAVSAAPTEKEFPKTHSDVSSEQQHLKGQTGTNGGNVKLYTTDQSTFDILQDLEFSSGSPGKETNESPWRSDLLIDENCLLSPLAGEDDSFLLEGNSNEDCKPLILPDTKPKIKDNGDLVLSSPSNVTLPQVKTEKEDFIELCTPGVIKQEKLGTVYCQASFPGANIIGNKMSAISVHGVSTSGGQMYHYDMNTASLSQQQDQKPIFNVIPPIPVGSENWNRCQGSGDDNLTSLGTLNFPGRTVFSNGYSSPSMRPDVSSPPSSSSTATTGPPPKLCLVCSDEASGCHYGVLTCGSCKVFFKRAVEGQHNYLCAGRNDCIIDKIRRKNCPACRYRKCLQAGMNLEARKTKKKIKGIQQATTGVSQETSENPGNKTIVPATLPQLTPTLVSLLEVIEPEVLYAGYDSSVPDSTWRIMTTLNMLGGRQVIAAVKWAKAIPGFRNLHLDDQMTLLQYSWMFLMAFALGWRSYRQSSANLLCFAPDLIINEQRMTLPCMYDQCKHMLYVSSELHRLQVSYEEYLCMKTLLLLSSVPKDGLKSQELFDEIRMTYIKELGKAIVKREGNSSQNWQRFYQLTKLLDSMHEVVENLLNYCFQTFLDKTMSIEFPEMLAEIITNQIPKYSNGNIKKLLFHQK

CC(C)c1cc(C(C)C)cc(C(C)C)c1
inactive: Potency [1] | outcome [2] | Potency [3] | outcome [4] | outcome [5] | outcome [6] | outcome [7] | outcome [8] | outcome [9] | outcome [10] | outcome [11] | outcome [12] | outcome [13] | outcome [14] | outcome [15] | Potency [16] | outcome [17]

CSC(=O)c1cccc2nnsc12
inactive: Potency [1] | outcome [2] | outcome [18] | Potency [3] | outcome [4] | outcome [5] | outcome [6] | outcome [7] | outcome [8] | outcome [10] | outcome [11] | outcome [12] | outcome [13] | outcome [14] | outcome [15] | outcome [17]

BrCCOc1ccccc1
inactive: outcome [2] | outcome [18] | outcome [4] | outcome [5] | outcome [6] | outcome [7] | outcome [8] | outcome [9] | outcome [10] | outcome [11] | outcome [12] | outcome [13] | outcome [14] | outcome [15] | Potency [16] | outcome [17]

CN(C)c1ccncc1
inactive: outcome [19] | Potency [3] | outcome [4] | outcome [5] | outcome [6] | outcome [7] | outcome [8] | outcome [9] | outcome [10] | outcome [11] | outcome [12] | outcome [13] | outcome [14] | outcome [15]

CCCCCCCC(=O)N(C)C
inactive: Potency [1] | outcome [2] | Potency [3] | outcome [4] | outcome [5] | outcome [6] | outcome [7] | outcome [8] | outcome [9] | outcome [10] | outcome [11] | outcome [12] | outcome [13] | outcome [14] | outcome [15]

Cc1ccc2ccccc2n1
inactive: outcome [2] | outcome [18] | Potency [3] | outcome [4] | outcome [5] | outcome [6] | outcome [7] | outcome [8] | outcome [10] | outcome [11] | outcome [12] | outcome [13] | outcome [14] | outcome [15] | Potency [16]

CC/C=C/CCCCCCCCCCOC(C)=O
inactive: Potency [1] | outcome [2] | outcome [18] | Potency [3] | outcome [4] | outcome [5] | outcome [6] | outcome [7] | outcome [8] | outcome [10] | outcome [11] | outcome [12] | outcome [13] | outcome [14] | outcome [15] | Potency [16] | outcome [17]

C=CC(=O)OCCOCCOCC
inactive: outcome [19] | outcome [2] | Potency [3] | outcome [4] | outcome [5] | outcome [6] | outcome [7] | outcome [8] | outcome [9] | outcome [10] | outcome [11] | outcome [12] | outcome [13] | outcome [14] | outcome [15] | Potency [16]

CC(=O)SC[C@@H](C)C(=O)N1CCC[C@H]1C(=O)N[C@@H](Cc1ccccc1)C(=O)O
inactive: Potency [1] | outcome [2] | outcome [18] | outcome [4] | outcome [5] | outcome [6] | outcome [7] | outcome [8] | outcome [9] | outcome [10] | outcome [11] | outcome [12] | outcome [13] | outcome [14] | outcome [15]

O=C(O)Cc1ccccc1Oc1ccc(Cl)cc1Cl
inactive: Potency [1] | outcome [2] | outcome [18] | Potency [3] | outcome [4] | outcome [5] | outcome [6] | outcome [7] | outcome [8] | outcome [9] | outcome [10] | outcome [11] | outcome [12] | outcome [13] | outcome [14] | outcome [15] | Potency [16]

CCCCCCCCCCCCCCBr
inactive: outcome [19] | outcome [2] | outcome [18] | Potency [3] | outcome [4] | outcome [5] | outcome [6] | outcome [7] | outcome [8] | outcome [10] | outcome [11] | outcome [12] | outcome [13] | outcome [14] | outcome [15] | Potency [16] | outcome [17]

O=S(=O)(O)c1cc(I)c(O)c2ncccc12
inactive: outcome [2] | Potency [3] | outcome [4] | outcome [5] | outcome [6] | outcome [7] | outcome [8] | outcome [10] | outcome [11] | outcome [12] | outcome [13] | outcome [14] | outcome [15]

COc1cc(NS(=O)(=O)c2ccc(N)cc2)ncn1
inactive: Potency [1] | outcome [2] | outcome [18] | fluorescence, relative to Rose Bengal [4] -0.434% [at 18.6 µM] | fluorescence, % of fluorescein control [5] 0.0032% [at 18.6 µM] | fluorescence, % of triamterene [6] -0.148% [at 18.6 µM] | fluorescence, % of fluorescein [8] 0.0387% [at 18.6 µM] | fluorescence, % of fluorescent control [9] 0.0083% [at 18.6 µM] | activity change [10] 0.0071% [at 18.6 µM] | fluorescence, % of fluorescent control [11] -0.0018% [at 18.6 µM] | fluorescence, % of Rose Bengal [12] 0.116% [at 18.6 µM] | fluorescence, % of fluorescent control [13] 0.0187% [at 18.6 µM] | fluorescence, % of fluorescein control [14] 0.0114% [at 18.6 µM] | fluorescence, % of fluorescent control [15] -0.0071% [at 18.6 µM] | Potency [16] | outcome [17]

NCC1CCC(C(=O)Oc2ccc(CCC(=O)O)cc2)CC1 (stereo not drawn)
inactive: outcome [2] | Potency [3] | outcome [4] | outcome [5] | outcome [6] | outcome [7] | outcome [8] | outcome [9] | outcome [10] | outcome [11] | outcome [12] | outcome [13] | outcome [14] | outcome [15]

CC(CN1CC(=O)NC(=O)C1)N1CC(=O)NC(=O)C1 (stereo not drawn)
inactive: outcome [2] | outcome [18] | Potency [3] | outcome [4] | outcome [5] | outcome [6] | outcome [7] | outcome [8] | outcome [9] | outcome [10] | outcome [11] | outcome [12] | outcome [13] | outcome [14] | outcome [15]

CC(=O)OCC(=O)[C@@]1(O)CC[C@H]2[C@@H]3CCC4=CC(=O)C=C[C@]4(C)[C@H]3[C@@H](O)C[C@@]21C
inactive: outcome [19] | outcome [2] | outcome [18] | outcome [4] | outcome [5] | outcome [6] | outcome [7] | outcome [8] | outcome [9] | outcome [10] | outcome [11] | outcome [12] | outcome [13] | outcome [14] | outcome [15]
